Hits are enriched below; roughly 3.3% of the tested compounds scored in any of these assays.
ABHD5 PLIN5 PPI: ABHD5-PLIN5 interaction inhibitors, primary screen, cell lysate, split luciferase complementation, luminescence | inhibition, % at 4 µM | Split G. princeps luciferase complementation, 4 h | AID 602281, 2012 | Perilipin-5 (Homo sapiens) + 1-acylglycerol-3-phosphate O-acyltransferase ABHD5 (Homo … | 360,000 compounds, 0.78% hits;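 active means inhibition above the mean inhibition across every tested compound plus 3 SD, cut at about 22% in these data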;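 further: 0% = DMSO only wells and the 100% control is not disclosed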
TLR4 MyD88 comp: inhibitors of TLR4-MyD88 association in cells, primary screen, cell-based, HeLa CL3-4, BLA complementation, FRET ratio. Toll-like receptor 4 (Homo sapiens) + Myeloid differentiation primary response protein …. HeLa CL3-4 TLR4/MyD88 BLA complementation. inhibition, % at 8.4 µM. 200,000 compounds, 0.18% hits. AID 861, 2007; in the data active means inhibition above about 25%;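 further: 0% = vehicle and 100% = reference inhibitor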
TLR9-MyD88 block: inhibitors of TLR9-MyD88 association in cells, primary screen, cell-based, CHO, BLA complementation, fluorescence; inhibition, % at 4.98 µM; CCF4 FRET ratio; 340,000 compounds, 0.21% hits; Toll-like receptor 9 (Homo sapiens) + Myeloid differentiation primary response protein …;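 active means inhibition above the mean over all tested compounds plus 3 SD, cut at about 21% in these data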;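 further: 0% = DMSO only wells and 100% = clavulanate BLA inhibitor control wells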
rCAG RNA binder: binders of r(CAG) RNA repeats, primary screen, biochemical, fluorescence; r(CAG) RNA repeat, TO-PRO-1 dye displacement fluorescence; inhibition, % at 3 µM; 370,000 compounds, 1.3% hits; AID 651821, 2012;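 active means inhibition above the plate cutoff, the mean of all test compounds on that plate plus 3 SD, cut at about 35% in these data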;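 further: 0% = DMSO alone and 100% = 100 µM mitoxantrone as full dye displacement; higher means more dye released from RNA so lower well fluorescence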
NOD2 RIPK2 PPI: NOD2-RIPK2 binding disruptors in cells, primary screen, fluorescence, CHO cells, BLA complementation; CCF4 ratio; Receptor-interacting serine/threonine-protein kinase 2 (Homo sapiens), O43353; 360,000 compounds, 0.38% hits; inhibition, % at 4.98 µM; in the data active means inhibition above about 21%;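 further: 0% = vehicle only and 100% = reference blocker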
PRMT1 inh: PRMT1 methyltransferase inhibitors, primary screen, biochemical, fluorescence polarization; Protein arginine N-methyltransferase 1 (Homo sapiens), Q99873; recombinant PRMT1, activity-based probe fluorescence polarization; inhibition, % at 2.79 µM; 370,000 compounds, 1.3% hits; AID 652257, 2013;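 active means inhibition above about 21% made by adding two undisclosed values, limit read from the data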
rCAG bind conf: small molecules binding CAG repeat RNA – biochemical, fluorescence, confirmation; shares compounds with rCAG RNA binder; r(CAG) RNA repeat, TO-PRO-1 dye displacement fluorescence; inhibition, % at 3 µM; 4,300 compounds, 70% hits; AID 652065, 2013;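 active means inhibition above a per-plate cutoff, the mean inhibition of sample wells plus 3 SD, cut at about 35% in these data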;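 further: loss of TO-PRO-1 fluorescence as compound displaces dye from 1x1 AA loop RNA; 0% = DMSO only wells and 100% = 100 µM mitoxantrone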
DNA CAG counter: displacement of TO-PRO-1 from CAG DNA duplex, counter-screen for rCAG RNA repeat binder project, biochemical, fluorescence, TO-PRO-1 dye, d(CAG) DNA oligo; shares compounds with rCAG RNA binder; d(CAG) DNA oligo TO-PRO-1 dye displacement; inhibition, % at 3 µM; 4,300 compounds, 94% hits; AID 652068, 2013;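 active means inhibition above its plate's cutoff, the mean test-well inhibition plus 3 SD, cut at about 4.8% in these data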;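 further: 0% = DNA dye mix with DMSO and 100% = 100 µM mitoxantrone; hits displace the dye from DNA and so lower well fluorescence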
Numbers without * were called inactive; nt = no result shown.

SMILES	ABHD5 PLIN5 PPI	TLR4 MyD88 comp	TLR9-MyD88 block	rCAG RNA binder	NOD2 RIPK2 PPI	PRMT1 inh	rCAG bind conf	DNA CAG counter
Cc1cc(-c2nc3cccnc3s2)ccc1NS(=O)(=O)c1ccc2c(c1)OCCO2	4	-17	-17	38*	-22	-2	47*	14*
O=[N+]([O-])c1ccc2nc(NS(=O)(=O)c3ccc(Cl)cc3)sc2c1	-3	nt	-3	72*	-6	-1	76*	28*
O=C(CSc1nc(C(F)(F)F)cc(=O)[nH]1)Nc1cccc2ccccc12	0	nt	-4	20	-14	7	nt	nt
O=C(O)c1ccc(N/N=C/c2ccc(OC(=O)c3ccccc3Cl)cc2)cc1	-2	-9	-7	81*	-9	5	68*	28*
O=C(Nc1cccc(OC(F)(F)F)c1)c1ccc(-c2cccnc2)c2ccoc12	2	nt	nt	-1	-13	2	nt	nt
CN(C)c1ccc2c(c1)Sc1cc(N(C)C)ccc1N2C(=O)c1ccccc1	-4	nt	-4	2	-2	4	nt	nt
CC1(C(=O)NCc2ccco2)Cc2c(-c3cccc(C(N)=O)c3)ccnc2O1 (stereo not given)	-3	nt	nt	0	9	1	nt	nt
Cc1cc(C(=O)OCC(=O)NC2CCCC2)c2ccccc2n1	16	nt	2	-3	-7	-1	nt	nt
CCC(C)(C)C1CCc2c(sc(NC(=O)c3ccccc3C(=O)O)c2C#N)C1 (stereo not given)	0	nt	7	91*	4	2	84*	56*
CCOC(=O)[C@H]1[C@H]2COc3ccc(Br)cc3[C@@H]2N2C(=O)CN(Cc3ccco3)C(=O)[C@@]12C	15	nt	0	5	-25	20	nt	nt
Cc1cc(C(=O)N/N=C/c2cc(Br)cc([N+](=O)[O-])c2O)c2ccccc2n1	8	0	2	49*	5	6	58*	20*
CCN(CC)S(=O)(=O)c1ccc(NC(=O)c2ccc(Sc3nncn3C)c([N+](=O)[O-])c2)cc1	10	0	0	36*	5	0	13	5.8*
Cc1nc2sc(C(c3ccco3)N3CCN(c4ccccc4)CC3)c(O)n2n1 (stereo not given)	2	0	-7	5	7	7	nt	nt
CC(C)N(C(=O)N1CCN(c2ccnc3cc(Cl)ccc23)CC1)C(C)C	7	nt	-2	-11	-13	4	nt	nt
Cc1ccc(N2NC(=O)/C(=C/c3ccc(-c4ccc(Cl)c(C(=O)O)c4)o3)C2=O)cc1C	1	-20	4	8	-1	4	nt	nt
O=C(Nc1ccn(CCCN2CCN(c3ccccn3)CC2)c(=O)n1)OCc1ccccc1	0	nt	1	2	1	0	nt	nt
CCCCc1ccc(NC(=O)CSc2nc(=O)n3cc(C)ccc3n2)cc1	-1	nt	-8	0	-2	4	nt	nt
Cc1cccc(S(=O)(=O)Nc2nc3ccccc3nc2Nc2cccc(C(=O)O)c2)c1	-2	nt	-4	53*	-6	2	57*	20*
COc1ccc(NC(=S)N(CCCN2CCOCC2)Cc2cn(C)c3ccccc23)cc1	-2	-10	-11	-3	5	2	nt	nt
O=S(=O)(Nc1nc2ccc(S(=O)(=O)N3CCCCC3)cc2s1)c1ccccc1	-4	-8	-7	72*	-4	4	65*	28*
Cc1ccc([C@H]2C(C(=O)O)=CC[C@@H](c3ccc(C)cc3)N2S(=O)(=O)c2ccc(C)cc2)cc1	-3	nt	-1	76*	-9	3	67*	30*
CCOC(=O)c1c(NC(C)=O)sc(/C(C)=N/Nc2ccc(C(=O)O)cc2)c1C	6	nt	-3	40*	2	13	20	4
Cc1ccc(CSc2nnc(SCC(=O)N/N=C/c3ccc(C(=O)O)cc3)s2)cc1	-2	nt	-1	43*	-13	5	41*	11*
O=[N+]([O-])c1cccc(N/N=C/c2cc([N+](=O)[O-])ccc2O)c1	16	15	6	36*	-1	0	27	10*
COc1ccc(OCC(=O)Nc2ccc3c(c2)nc(CCN2CCC(C)CC2)n3C)cc1	9	nt	-3	-9	0	-4	nt	nt
SMILES	ABHD5 PLIN5 PPI	TLR4 MyD88 comp	TLR9-MyD88 block	rCAG RNA binder	NOD2 RIPK2 PPI	PRMT1 inh	rCAG bind conf	DNA CAG counter
CCC1(O)CC2CN(CCc3c([nH]c4ccccc34)C(C(=O)OC)(c3cc4c(cc3OC)N(C=O)C3C(O)(C(=O)OC)C(OC(C)=O)C5(CC)C=CCN6CCC43C65)C2)C1 (stereo not given)	-3	nt	-7	8	6	5	nt	nt
Cc1ccc(/C=N/Nc2cccc(C(=O)O)c2)s1	-2	13	-7	36*	3	12	19	4.8*
O=C(NC(=S)Nc1ccc(S(=O)(=O)Nc2nccs2)cc1)c1ccccc1	-2	-3	-9	41*	-1	0	37*	8.9*
COc1cc(OC)cc(-c2c(C#Cc3ccsc3)c3cc(-c4cc(OC)c(OC)c(OC)c4)ccc3n2C)c1	-8	nt	-13	8	8	-1	nt	nt
CCOC(=O)c1cc2c(=O)n3ccccc3nc2n(Cc2ccco2)c1=NC(=O)c1cccnc1	22	1	-7	12	-5	21	nt	nt
Cc1noc(NS(=O)(=O)c2ccc(NC(=O)c3ccccc3NS(=O)(=O)c3ccc(F)cc3)cc2)c1C	2	nt	-5	68*	-2	2	56*	21*
CCN(CC)c1nc(Nc2ccc(Cl)cc2)nc(OCC#N)n1	-3	-2	-5	51*	1	0	6	4
Cc1ccc(Cn2c(=O)sc3ccccc3c2=O)cc1	-5	15	-3	-1	4	3	nt	nt
O=C(Nc1ccc(Br)cc1C(=O)O)c1ccc2c(c1)C(=O)N(Cc1ccccc1)C2=O	-4	nt	0	49*	-5	0	87*	77*
CC1=NN(c2ccc(C(=O)O)cc2)C(=O)/C1=C\c1ccc(OC(=O)c2cccs2)cc1	-16	-4	-8	45*	4	6	52*	18*
